We go through 40 compounds from the supplement of paper PMC11732987, “Enantioselective OTUD7B fragment discovery through chemoproteomics screening and high-throughput optimisation” (Communications Chemistry, 2025).

Unmarked numbers belong to inactive results.

USP14, sequence (P54578 whole entry, the tested form may be a part): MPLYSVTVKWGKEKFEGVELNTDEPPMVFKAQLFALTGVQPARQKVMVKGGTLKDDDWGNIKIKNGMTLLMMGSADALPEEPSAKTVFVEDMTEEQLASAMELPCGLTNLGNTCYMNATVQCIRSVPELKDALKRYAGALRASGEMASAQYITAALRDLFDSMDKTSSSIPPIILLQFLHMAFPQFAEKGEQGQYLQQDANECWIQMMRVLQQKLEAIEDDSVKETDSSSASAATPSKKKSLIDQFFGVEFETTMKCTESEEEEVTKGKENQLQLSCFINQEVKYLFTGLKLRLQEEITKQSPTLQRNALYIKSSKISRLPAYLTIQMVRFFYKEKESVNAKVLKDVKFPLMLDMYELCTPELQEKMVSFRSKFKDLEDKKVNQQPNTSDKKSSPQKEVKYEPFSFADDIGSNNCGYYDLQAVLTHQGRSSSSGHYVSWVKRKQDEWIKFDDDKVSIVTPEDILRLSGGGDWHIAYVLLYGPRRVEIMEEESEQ

The assay concerns the target USP14 (UniProt P54578). Kind of assay: log2 ratio of Biotin-Ahx-Ub-VS probe labelling (fragment/DMSO); higher = less target engagement (more negative = stronger competition), active = hit call of the paper (q ≤ 0.05, log2 ratio ≤ -1). The following applies: compound concentration: 200 uM; treatment time: 3 h. As for the experimental part:
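Competitive ABPP in HEK293T cell lysate. Lysates were treated with each chloroacetamide fragment at 200 µM for 3 h, then with Biotin-Ahx-Ub-VS (0.5 µM, 1 h), NeutrAvidin-enriched and analysed by diaPASEF LC-MS/MS. Protein LFQ was median-normalised; average log2 ratio is fragment/DMSO from an unpaired t-test (n=3 treated, n=44 DMSO). Hits: q ≤ 0.05, log2 ratio ≤ -1, unique peptides ≥ 2.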
For the compound `Cc1cc(Cl)ccc1NC(=O)CCl`, the “log2 ratio of Biotin-Ahx-Ub-VS probe labelling” value (“log2 ratio” below) was -0.0914.
Take `O=C(CCl)Nc1cccc(NC(=O)c2ccccc2)c1`: the “log2 ratio” value was 0.235.
For `Cl.O=C(CCl)N1CCC(Cc2nccs2)C1` (stereo not given), the “log2 ratio” value is -0.2.
Next, `CCN(C(=O)CCl)C1CCS(=O)(=O)C1` (stereo not given): -0.155.
For `C#Cc1cccc(NC(=O)CCl)c1`, the “log2 ratio” value was -0.191.
Next, `O=C(CCl)N(C1CCCC1)C1CCS(=O)(=O)C1` (stereo not given): -0.171; `NS(=O)(=O)c1ccc(Cl)c(NC(=O)CCl)c1`: -0.356.
On to `CC1Cc2ccccc2N1C(=O)CCl` (stereo not given), for which the “log2 ratio” value is -0.771.
As to `Cl.O=C(CCl)NCc1ccnc(Oc2ccccc2F)c1`, the “log2 ratio” value was -0.153.
Take `Cc1cccc(N(CCC#N)C(=O)CCl)c1C`: the “log2 ratio” value was 0.0267.
For `CNC(=O)C1(NC(=O)CCl)CCCCC1`, the “log2 ratio” value was -0.0905.
In the case of `O=C(CCl)N1CCCCCC1c1ncon1` (stereo not given), the “log2 ratio” value was -0.087.
As to `O=C(CCl)N1CCc2sccc2C1`, the “log2 ratio” value was -0.619.
As for `Cn1cc(CN(Cc2ccc(Cl)cc2)C(=O)CCl)cn1`, the figure is -1.03 (active); as for `Cl.O=C(CCl)N1CC(c2ccc(Br)cn2)C1`, -0.592.
For the compound `O=C(CCl)N1CCN2C(=O)CCC2C1` (stereo not given), the “log2 ratio” value was 0.0904.
`O=C(CCl)NC1CCN(C(=O)C2CCCCC2)CC1`: the “log2 ratio” value is -0.0275.
Consider `Cc1nc(CN2CCCN(C(=O)CCl)CC2)no1.Cl`, for which the “log2 ratio” value was 0.0942.
As for `COc1ccccc1C(C)NC(=O)CCl` (stereo not given), the figure is -0.458.
As to `O=C(CCl)NCCc1ccc2c(c1)OCCO2`, the “log2 ratio” value was -0.579.
Next, `CN(C(=O)CCl)c1nc2ccccc2s1`: -0.178.
Take `CCN1C(=O)C2CN(C(=O)CCl)CCN2C1=O` (stereo not given): the “log2 ratio” value is -0.176.
Take `CNC(=O)C1CCN(C(=O)CCl)CC1`: the “log2 ratio” value was -0.146.
For `CCc1c[nH]c(CNC(=O)CCl)n1.Cl`, the “log2 ratio” value was -0.5.
Turning to `O=C(CCl)NCC1(c2ccccc2)CC1`, the “log2 ratio” value was 0.0125.
Regarding `Cl.Cn1ncc2c1CC(NC(=O)CCl)CC2` (stereo not given), the “log2 ratio” value was 0.136.
On to `O=C(CCl)Nc1ccc(F)cc1F`, for which the “log2 ratio” value was -0.106.
Consider `O=C(CCl)Nc1cc2c(cc1Cl)OCCO2`, for which the “log2 ratio” value is 0.233.
In the case of `Cc1cccc(N2CCC(NC(=O)CCl)C2=O)c1` (stereo not given), the “log2 ratio” value is -0.345.
For `Cc1ccccc1CN(C)C(=O)CCl`, the “log2 ratio” value was -0.81.
On to `O=C(CCl)NCc1ccc2c(c1)OCO2`, for which the “log2 ratio” value is 0.052.
On to `Cc1ccc(C(=O)NCCNC(=O)CCl)cc1`, for which the “log2 ratio” value is -0.414.
Turning to `O=C(CCl)N1CCC(=C(F)CO)C1`, the “log2 ratio” value is 0.054.
`CN(C)S(=O)(=O)c1ccccc1CNC(=O)CCl`: the “log2 ratio” value was 0.0554.
As for `O=C(CCl)NCCC1=CCCCC1`, the “log2 ratio” value is 0.0195.
For the compound `O=C(CCl)N1CCC(S(=O)(=O)c2ccc(F)cc2)CC1`, the “log2 ratio” value is -0.0146.
Next, `O=C(CCl)N1CCOC2(CCC2)CC1`: -0.247.
Regarding `O=C(CCl)N1CC=C(c2c[nH]c3ccccc23)CC1`, the “log2 ratio” value is -0.573.
Take `Cc1cc(C(=O)NC2CCN(C(=O)CCl)CC2)no1`: the “log2 ratio” value was -0.31.
As for `O=C(CCl)Nc1ccc(F)cc1Cl`, the figure is -0.833.
